Seven molecules from PubChem BioAssay (EPA / NIEHS) can be followed below.

The source made the active and inactive calls. How the source made its calls: active means hit-call score of the fitted dose curve at least 0.9, where 1 is the maximum; inactive means score below 0.9.

Test [1] is described as follows: APR_HepG2_CellCycleArrest_24hr: Apredica 24-hour HepG2 Assay for Cell Cycle Arrest (AID 2282905).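 Further: cell cycle arrest scored as ratio of 2N to 4N nuclear DNA content.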 Conditions: imaging, actives raise or lower the signal. The procedure, abridged:
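Readout: Hoechst 33342 nuclear DNA content by high-content fluorescent imaging, six images/well, 20x. Human HepG2 liver cells, 24 hr compound exposure, 0.39–200 uM, final DMSO 0.5% v/v. Gain or loss fitted relative to DMSO baseline.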

A short description of test [2]: APR_HepG2_NuclearSize_24hr: Apredica 24-hour HepG2 Assay for Nuclear Size (AID 2282907). Conditions: high-content imaging, actives raise or lower the signal. The procedure, abridged: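 Read-out: nuclear diameter from Hoechst 33342 (2 ug/mL) imaging of fixed HepG2 cells, 20x, six fields/well. Compounds ran at 0.39–200 uM for 24 hr, 0.5% DMSO final. Gain or loss was fitted bidirectionally relative to the DMSO baseline.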

Test [3] is described as follows: APR_HepG2_CellLoss_24hr: Apredica 24-hour HepG2 Assay for Cell Loss (AID 2282908).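 On AC50: fit in both directions so a hit may be cell loss or gain.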 Conditions: high-content imaging. The procedure, abridged: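 Read-out: Hoechst 33342-stained nuclei counted by automated fluorescence imaging after formaldehyde fixation and Triton permeabilization. Ten concentrations, 0.39 to 200 uM, duplicate wells, 0.5% DMSO final. Gain or loss of signal fitted relative to DMSO baseline.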

Test [4] in a line: APR_HepG2_MicrotubuleCSK_24hr: Apredica 24-hour HepG2 Assay for Microtubule CSK Stabilty (AID 2282909). Conditions: HepG2 microtubule cytoskeleton imaging, actives raise or lower the signal. The procedure, abridged: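 Read-out: alpha-tubulin immunofluorescence intensity by automated high-content imaging of fixed HepG2 cells after 24 h compound treatment. Ten concentrations, 0.39 to 200 uM, in duplicate; DMSO 0.5% v/v. Taxol positive control; DMSO-normalized bidirectional curve fitting.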

Test [5] is described as follows: APR_HepG2_MitoticArrest_24hr: Apredica 24-hour HepG2 Assay for Mitotic Arrest (AID 2282910). Conditions: high-content imaging, actives raise or lower the signal. The procedure, abridged:
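Treatment lasted 24 hr in the human HepG2 line at 0.39–200 uM, solvent held at 0.5% DMSO. Fixed cells were stained with Hoechst 33342 and anti-phospho-histone H3, imaged at 20x, and analysed by gain- or loss-of-signal fitting against DMSO.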

Test [6] is described as follows: APR_HepG2_MitoMembPot_24hr: Apredica 24-hour HepG2 Assay for Mitochondrial Membrane Potential (AID 2282911). Conditions: imaging, actives raise or lower the signal. Summed up: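 Cells are dosed for 24 hr across 0.39 to 200 uM with solvent held at 0.5% DMSO. They are then stained with 250 nM MitoTracker Red CMXRos for 30 min, fixed in 3.7% formaldehyde and imaged.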

The nature of test [7]: APR_HepG2_MitoMass_24hr: Apredica 24-hour HepG2 Assay for Mitochondrial Mass (AID 2282912). Particulars: high-content imaging, actives raise or lower the signal. The procedure, abridged:
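HepG2, 24 hr dosing, 10 concentrations 0.39–200 uM in duplicate, DMSO 0.5% final. MitoTracker Red CMXRos 250 nM, 30 min pre-fix; 3.7% formaldehyde fix. Imaging-based fluorescence intensity; gain/loss fit vs DMSO baseline.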

The nature of test [8]: APR_HepG2_p53Act_24hr: Apredica 24-hour HepG2 Assay for p53 Activation (AID 2282913).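 Further: p53 protein immunofluorescence averaged per cell in HepG2 with Hoechst nuclei.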 Conditions: high-content imaging, actives raise or lower the signal. The procedure, abridged:
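Human HepG2 liver cells; 24 hr cpd treatment, 0.39–200 uM, 0.5% DMSO final. Fixed in 3.7% formaldehyde, permeabilized with 0.5% Triton X-100, stained with anti-p53/Cy5 plus Hoechst 33342. Six images per well at 20x; gain or loss vs DMSO.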

A short description of test [9]: APR_HepG2_CellCycleArrest_72hr: Apredica 72-hour HepG2 Assay for Cell Cycle Arrest (AID 2282914). Conditions: high-content imaging, actives raise or lower the signal. The procedure, abridged:
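Read-out is Hoechst-stained nuclear DNA content measured by automated fluorescence imaging (20x, six images per well), fitted in both directions relative to DMSO. Human HepG2 liver cells received 0.39–200 uM compound for 72 hr at 0.5% v/v DMSO.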

Test [10] in a line: APR_HepG2_CellLoss_72hr: Apredica 72-hour HepG2 Assay for Cell Loss (AID 2282915). Conditions: high-content imaging. The procedure, abridged: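 HepG2 cells were exposed for 72 hr to compounds at 0.39–200 uM (ten concentrations, duplicate) in 0.5% v/v final DMSO. Nuclei were stained with Hoechst 33342 after 3.7% formaldehyde fixation, imaged at 20x, and counted; fits bidirectional versus DMSO.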

Test [11] can be described thus: APR_HepG2_P-H2AX_72hr: Apredica 72-hour HepG2 Assay for H2AX Phosphorylation (AID 2282916).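 Further: phospho-histone H2A.x immunostain intensity per cell marking DNA damage.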 Conditions: imaging, actives raise or lower the signal. Summed up:
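Readout: phospho-H2A.x immunofluorescence (FITC secondary) plus Hoechst nuclear stain, high-content imaging at 20x, six fields/well. HepG2, 72 hr compound exposure, 0.39–200 uM, final DMSO 0.5% v/v. Gain or loss fitted relative to DMSO baseline.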

Test [12] in a line: APR_HepG2_MitoMembPot_72hr: Apredica 72-hour HepG2 Assay for Mitochondrial Membrane Potential (AID 2282917). Particulars: imaging, actives raise or lower the signal. Summed up:
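HepG2 cells exposed 72 h to compounds at 0.39–200 uM (0.5% v/v DMSO, duplicates); MitoTracker Red CMXRos 250 nM loaded 30 min before 3.7% formaldehyde fixation, imaged by HCS fluorescence. Bidirectional fit versus DMSO.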

Test [13] is described as follows: APR_HepG2_MicrotubuleCSK_72hr: Apredica 72-hour HepG2 Assay for Microtubule CSK Stabilty (AID 2282919). Particulars: HepG2 microtubule cytoskeleton, high-content imaging, actives raise or lower the signal. Summed up: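 Ten-point dosing (0.39–200 uM, 0.5% DMSO) of HepG2 for 72 hr, with taxol as the cytoskeletal positive control. The cells were formaldehyde-fixed and then stained with alpha-tubulin/Cy5 and Hoechst. Imaging at 20x used a −2 um Z offset for tubulin.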

Test [14] in a line: APR_HepG2_P-H2AX_24hr: Apredica 24-hour HepG2 Assay for H2AX Phosphorylation (AID 2282920). Conditions: high-content imaging, actives raise or lower the signal. The procedure, abridged: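 HepG2, 24 hr, cpd 0.39–200 uM (10 conc, duplicate), DMSO 0.5% v/v final. Fix 3.7% formaldehyde, Triton X-100 permeabilize, anti-phospho-H2A.x 1:200 + Hoechst 2 ug/mL. Imaged, bidirectional fit vs DMSO.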

Test [15] can be described thus: APR_HepG2_StressKinase_72hr: Apredica 72-hour HepG2 Assay for Stress Kinase (AID 2282921). Particulars: HepG2 stress kinase (phospho-c-Jun) imaging, actives raise or lower the signal. Summed up: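 Phospho-c-Jun immunofluorescence measured by high-content imaging at 20x, six fields per well; bidirectional curve fitting against DMSO as baseline. Dosing: 0.39–200 uM, 72 h, 0.5% DMSO final.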

A short description of test [16]: APR_HepG2_StressKinase_24hr: Apredica 24-hour HepG2 Assay for Stress Kinase (AID 2282922). Particulars: HepG2 stress kinase (phospho-c-Jun) imaging, actives raise or lower the signal. Summed up:
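After 24 hr compound treatment (up to 200 uM, final DMSO 0.5% v/v), HepG2 cells are fixed and multiplex-labeled; phospho-c-Jun intensity is captured by high-content fluorescence imaging and analyzed relative to DMSO.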

Test [17] is described as follows: APR_HepG2_p53Act_72hr: Apredica 72-hour HepG2 Assay for p53 Activation (AID 2282923).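 Further: average cellular p53 protein immunofluorescence intensity in HepG2 cells.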 Conditions: high-content imaging, actives raise or lower the signal. Summed up:
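Readout: p53 immunofluorescence quantified by automated high-content imaging at 20x, six fields per well, nuclei located via Hoechst. Dosing ran 72 hr over ten concentrations from 0.39 to 200 uM; bidirectional curve fitting against DMSO baseline.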

Test [18] in a line: APR_HepG2_MitoMass_72hr: Apredica 72-hour HepG2 Assay for Mitochondrial Mass (AID 2282924).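 Further: MitoTracker Red CMXRos stain intensity per cell imaged as mitochondrial mass.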 Particulars: high-content imaging, actives raise or lower the signal. The procedure, abridged: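 Steps: treat HepG2 72 hr (0.39–200 uM, duplicate wells); load MitoTracker Red CMXRos, 250 nM, 30 min; fix with 3.7% formaldehyde, permeabilise with 0.5% Triton X-100; capture images, nuclei via Hoechst 33342; fit bidirectionally against DMSO.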

The nature of test [19]: APR_HepG2_NuclearSize_72hr: Apredica 72-hour HepG2 Assay for Nuclear Size (AID 2282925). Conditions: high-content imaging, actives raise or lower the signal. The procedure, abridged:
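Compounds (0.39–200 uM, final DMSO 0.5%) were applied to HepG2 for 72 hr. Cells were then formaldehyde-fixed, permeabilized and labelled with Hoechst 33342. Nuclear diameter was quantified from six images per well.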

In the case of `c1ccc2n[nH]nc2c1`, the outcome in test [1], in test [2], in [3], in [4], in test [5] and in test [6] was inactive. The outcome in [7], in test [8], in test [9], in [10], in test [11] and in test [12] was inactive. For the same molecule, the outcome in test [13], in [14], in [15], in [16], in [17] and in [18] was inactive. Further, the call in test [19] was inactive.

For `CC(=O)N1CCN(c2ccc(OC[C@H]3CO[C@](Cn4ccnc4)(c4ccc(Cl)cc4Cl)O3)cc2)CC1`, the result in test [1], in test [2], in test [5], in [7], in test [8] and in test [9] was inactive. Also, the call in test [12], in test [13], in test [14], in test [15], in test [18] and in test [19] was inactive. Further, the concentration at half-maximal activity (AC50) (usually the concentration giving half of the maximal activity seen) was 28.6 µM (active) in test [3]; 103 µM (active) in [4]; 118 µM (active) in test [6]; 23.5 µM (active) in test [10]; 32.3 µM (active) in test [11]; 74.9 µM (active) in test [16]. Further, in [17], the AC50 is 14.5 µM (active).

`COc1cc(C(=O)NC2CCN(C)CC2)ccc1Nc1ncc2c(n1)N(C1CCCC1)CC(F)(F)C(=O)N2C`: the molecule was classed as inactive in [1], in test [2], in test [3], in [4], in test [5] and in test [6]. For the same molecule, the result in [7], in [8], in test [9], in [10], in test [11] and in test [12] was inactive. Besides, the call in [13], in [14], in test [16], in test [17], in [18] and in test [19] was inactive.

Take `O=C(O)Cn1c(=O)n(Cc2ccc(Br)cc2F)c(=O)c2ccc(Cl)cc21`: the call in test [1], in test [2], in [3], in test [4], in [5] and in test [6] was inactive. The call in [7], in test [8], in [9], in test [10], in test [11] and in test [12] was inactive. In addition, the result in [13], in test [14], in test [15], in test [16], in test [17] and in test [18] was inactive. For the same molecule, the result in test [19] was inactive.

As to `c1ccc(C[n+]2cccc3ccccc32)cc1`, the AC50 in test [1] is 178 µM (active); in test [3], 115 µM (active); in test [4], 100 µM (active); in test [6], 32.8 µM (active); in [7], 167 µM (active); in test [9], 36.8 µM (active). The AC50 in [10] is 54.8 µM (active); in test [11] it was 20.6 µM (active); in [13] it was 87 µM (active); in test [14], 106 µM (active); in test [19], 68.9 µM (active). The molecule was called inactive in test [2], in [5], in test [8], in test [12], in [16] and in test [17]. For the same molecule, the molecule was called inactive in test [18].

`CC1(C)NC(=O)N(c2ccc([N+](=O)[O-])c(C(F)(F)F)c2)C1=O`: the molecule was called inactive in test [1], in test [2], in test [3], in test [4], in test [5] and in test [6]. Besides, the result in [7], in [8], in test [9], in test [11], in [12] and in [13] was inactive. Further, the molecule was classed as inactive in [14], in test [16], in test [17], in test [18] and in test [19]. In addition, the AC50 in test [10] was 38.6 µM (active).

Consider `CC(C)(c1cc(Br)c(O)c(Br)c1)c1cc(Br)c(O)c(Br)c1`, for which the AC50 in [1] is 77 µM (active); in [3], 92.1 µM (active); in test [5], 96.3 µM (active); in [6], 66.1 µM (active); in test [9] it was 82.9 µM (active); in test [10], 56.7 µM (active). Also, the AC50 in [11] is 63.3 µM (active); in test [14] it was 70.7 µM (active); in test [17], 47.8 µM (active); in [18] it was 51.4 µM (active); in [19] it was 77.7 µM (active). In addition, the call in test [2], in test [4], in test [7], in [8], in test [12] and in test [13] was inactive. For the same molecule, in [16], the call was inactive.
